Source: PubChem BioAssay (several laboratories)
L929 necroptosis: L929 zVAD cell death inhibition. L929 zVAD necroptosis rescue, ATP luminescence, 24 h; with zVAD 60 µM. viability rescue, % at 10 µM. 220,000 compounds, 0.38% hits. AID 1377;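 active means activation, scaled between plate controls, above about 75%, limit read from the data; inactive means activation under that limit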
TNF death inh: blocks TNF-alpha induced death of Jurkat FADD-/- cells; Jurkat FADD-/- TNF necroptosis rescue, ATP luminescence, 24 h; 0 = TNF only, 100 = no-TNF cells; activation (protection from cell death), % at 10 µM; 220,000 compounds, 0.068% hits; AID 463075;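 active means activation, meaning protection from cell death, of at least 50% relative to plate controls; inactive means activation below 50%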;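 further: necroptosis triggered by 40 ng/mL TNF-alpha added together with compound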
Mcl1-Noxa inh: disrupts binding of human Mcl-1 to Noxa peptide. TR-FRET Mcl-1/Noxa peptide binding, 2 h. 220,000 compounds, 1.5% hits. inhibition, % at 21.7 µM. Q07820;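 active means compounds that cut the protein-peptide binding signal by more than 50% relative to plate controls in a single-dose test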;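 further: His-tagged Mcl-1 with rhodamine Noxa BH3 peptide and terbium anti-His antibody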
Target sequence (Q07820 whole entry, looked up): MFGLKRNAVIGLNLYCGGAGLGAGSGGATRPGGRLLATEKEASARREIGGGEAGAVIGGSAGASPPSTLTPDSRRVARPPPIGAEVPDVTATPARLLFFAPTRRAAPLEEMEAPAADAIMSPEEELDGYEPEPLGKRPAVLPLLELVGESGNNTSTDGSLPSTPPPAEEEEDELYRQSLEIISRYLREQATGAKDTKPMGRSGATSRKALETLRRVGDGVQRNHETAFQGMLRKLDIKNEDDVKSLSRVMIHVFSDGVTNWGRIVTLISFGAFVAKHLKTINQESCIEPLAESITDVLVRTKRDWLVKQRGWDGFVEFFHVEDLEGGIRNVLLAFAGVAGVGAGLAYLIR
Bim-Mcl-1: human Bim-Mcl-1 interaction inhibition | Q07820 | Bead-based flow cytometry, Bim peptide-Mcl-1 binding | inhibition, % at 10 µM | 190,000 compounds, 0.1% hits | AID 1009; in the data active means inhibition above about 40%
Mcl1-Bid inh: disrupts binding of human Mcl-1 to Bid peptide; Q07820; TR-FRET Mcl-1/Bid-Dy647 peptide binding, 1536-well; inhibition, % at 21.7 µM; 220,000 compounds, 0.97% hits; AID 1021;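 active means compounds that cut the binding signal by more than half at the single screening dose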;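 further: His-tagged Mcl-1 with europium anti-His antibody binding Bid BH3 peptide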
Calpain2 inh: blocks pig calpain II enzyme activity. purified calpain II, fluorogenic peptide substrate, 30 min. 220,000 compounds, 0.37% hits. inhibition, % at 16 µM;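 active means inhibition above about 50%, limit read from the data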
Hits are given with their value; i = inactive; nt = not tested or not shown. The list is not random: actives were taken first. Their share in the collection is about 2.8%.

SMILES	L929 necroptosis	TNF death inh	Mcl1-Noxa inh	Bim-Mcl-1	Mcl1-Bid inh	Calpain2 inh
CC(=O)Nc1cccc(C(=O)/C=C/c2ccco2)c1	i	i	i	i	i	i
CC(/C=C1\SC(=S)N(CCCC(=O)Nc2ccc(C(=O)O)cc2)C1=O)=C\c1ccccc1	nt	i	52.5	i	i	i
Cc1nn(Cc2ccccc2)c(N)c1C#N	i	54	i	i	i	i
CCCSc1sc(C(=O)OC)c(-c2cccs2)c1C#N	i	i	i	nt	i	i
C=CC(C)n1c(Br)nc2c1c(=O)[nH]c(=O)n2C (centres undefined)	i	i	i	i	i	i
Cc1cc(C)c2nc(-c3ccccn3)cc(C(=O)Nc3ccc(S(=O)(=O)Nc4onc(C)c4C)cc3)c2c1	i	i	79.1	i	i	i
Cc1ccc(C(=O)NC(NC(=O)c2ccc(C)cc2)c2cccc([N+](=O)[O-])c2)cc1	i	i	i	i	i	i
CN(C)CC#CCCCCCCC#CCN(C)C	i	i	nt	i	i	i
NNc1nc2sc3c(c2c(=O)n1Cc1ccccc1)CCC3	i	90	i	nt	i	i
O=C(NCc1n[nH]c(=S)n1-c1ccc(Cl)c(Cl)c1)c1ccc(S(=O)(=O)N2CCOCC2)cc1	i	i	i	i	i	i
N#Cc1ccc(OCc2noc(-c3ccsc3)n2)cc1	i	i	i	nt	i	i
CCNc1nc(NCC)nc(OCCOC(=O)Nc2ccccc2)n1	nt	i	i	i	i	i
O=C1c2cccnc2C(Nc2cccc(F)c2)N1Cc1ccco1 (centres undefined)	i	i	i	i	i	i
Cc1ccc([N+](=O)[O-])cc1-c1ccc(/C=C(\C#N)c2[nH]nc(N)c2C#N)o1	i	i	67.6	i	79.0	i
Cc1cc(NS(=O)(=O)c2ccc(Nc3nc(-c4sc(NC(=O)c5ccccc5)nc4C)cs3)cc2)no1	i	i	117	i	i	i
Cn1nnnc1SC(C(=O)Nc1cccc(C(F)(F)F)c1)c1ccccc1 (centres undefined)	i	i	i	i	i	54
Cc1ccc(-c2nc(C)sc2CC(=O)Nc2cccc(C)c2C)cc1	i	i	i	i	i	i
COCCN1CCn2c(nc3cc(NC(=O)Cn4nc(C)c5ccccc5c4=O)ccc32)C1	i	i	66	nt	i	i
COCCNC(=O)[C@@]1(Cc2ccccc2)C=C[C@@H](C)N1C(C)=O	i	i	i	i	i	i
O=C(CC1S/C(=N/N=C/c2c[nH]c3ccccc23)NC1=O)Nc1ccccc1 (centres undefined)	i	i	61	i	56	i
O=C(Nc1nc(-c2ccncc2)cs1)c1ccco1	i	i	94	i	i	i
CCOc1cc2c3c(c1)C(C)=CC(C)(C)N3C(=O)C2=O	i	i	i	i	i	i
O=C(NC(=S)N1CCCc2ccccc21)c1ccco1	i	i	i	i	i	i
CCc1nn2cc(C(=O)c3cc(C)ccc3O)cnc2c1-c1ccc(F)cc1	i	i	i	42.0	i	i
O=c1n(Cc2ccccc2Cl)nc2n1-c1ccccc1SC2	i	i	i	nt	i	i
SMILES	L929 necroptosis	TNF death inh	Mcl1-Noxa inh	Bim-Mcl-1	Mcl1-Bid inh	Calpain2 inh
CCCN1C(=O)/C(=C/c2nc3ccccc3c(=O)[nH]2)c2ccccc21	i	i	i	i	i	i
N#Cc1cc([N+](=O)[O-])ccc1NC(=O)COC(=O)C12CC3CC(CC(C3)C1)C2	i	i	i	i	i	54
CC1=C(C(=O)OCC(C)C)C23C(=O)c4ccccc4C2(O1)OC(N)=C3C#N (centres undefined)	i	i	i	i	i	59.4
Cc1c(O)ccc(-c2n[nH]c(C(=O)O)c2-c2nc3ccccc3s2)c1O	i	i	i	nt	i	i
Cc1ccc(NC(=O)c2cc(N3C(=O)C=CC3=O)ccc2N2CCOCC2)cc1Cl	i	i	56	i	i	i
CCn1c(NN)nc2sc3c(c2c1=O)CCC3	i	i	i	i	i	i
COc1ccc2nc(NC(=O)Cc3ccc(OC)c(S(=O)(=O)N4CCOCC4)c3)sc2c1	92	i	i	i	i	i
CCCCN(Cc1cc2ccccc2[nH]c1=O)S(C)(=O)=O	nt	i	i	i	98	i
Cc1cccc(N=Cc2[nH]c3ccc(Br)c(Cl)c3c2O)c1	i	i	62	i	i	i
